An excerpt weighted towards active compounds, which were near 21% of everything screened.
HCV inhibitor = inhibitors of hepatitis C virus infection | AID 651820 | Potency, µM (highest dose often 41.8 µM), usual class: inhibitors | 340,000 tested, 3.4% active | Huh7.5.1 HCVcc-Cre infection, luciferase reporter, 44 h
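Luciferase read-out (15 sec integration) after a 15 min room-temperature substrate step quantifies HCVcc-Cre infection. Cells, 1,000 per well, had compound added 4 h post-plating, then virus at ~0.5 moi, and were cultured 44 h.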
Pf growth 48h = P. falciparum growth inhibition at 48 hours (one generation); P. falciparum luciferase growth in erythrocytes, 48 h; Potency, µM (doses to about 28.7 µM), actives largely listed as inhibitors; 310,000 tested, 5.9% active; AID 504832
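Firefly luciferase activity from engineered P. falciparum reports growth; inhibitors lower the luminescent signal. Cultures contained 2% hematocrit erythrocytes at 0.1% final parasitemia.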
Pf growth 96h = inhibits malaria parasite growth, 96 h; P. falciparum luciferase reporter growth, 96 h; Potency, µM (highest dose often 28.7 µM), hits mostly inhibitors; 320,000 tested, 6.9% active
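P. falciparum expressing integrated firefly luciferase grown in erythrocytes (2% hematocrit, 0.05% parasitemia final) with compounds for 96 hours at 37 C, 5% CO2. Growth inhibition read as loss of luminescence after adding luciferase detection reagent.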
Shiga toxin inh = inhibitors of Shiga toxin in Vero cells; Vero cells, Shiga toxin protein synthesis inhibition reporter; inhibition, % at 38.7 µM; 290,000 tested, 9.2% active; AID 2315; in the data active = inhibition mostly above about 28%, no sharp cut-off; inactive = mostly below about 43%
AMA1-RON2 inh = disrupts binding of P. falciparum AMA1 to RON2. AlphaScreen AMA1-biotinylated RON2 peptide binding. Potency, µM (doses to about 58.2 µM), most hits filed as inhibitors. 360,000 tested, 0.2% active; also: nearly all actives have a fitted effect of over 45% in size
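AMA1 (3D7) with his tag at 25 nM final met compounds first, then biotinylated RON2 peptide at 25 nM; detection used donor plus acceptor beads, 10 µg/mL apiece, read by AlphaScreen after 30 min at room temperature.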
CHX counter = affects cycloheximide protein synthesis inhibition readout, counter-screen | max response, % | 300,000 tested, 12% active | AID 2314 | cell reporter, cycloheximide protein synthesis inhibition counterscreen; in the data active = max response mostly above about 13%, no sharp cut-off; inactive = mostly below about 14%; also: read at 38.3 µM for the half of the compounds with a filed dose
Each line names hits and unclear results; the compound was inactive in the other large screens. Unless noted, calls follow the shape of the dose curve; as a rule, active = well fitted curve in the direction sought with a large enough effect; inconclusive = small, poorly fitted or top-dose-only effect, or another doubt; inactive = no such curve, though single readings can be large; an effect the other way counts as inactive or inconclusive.

O=S(=O)(NCCS(=O)(=O)N1CCN(c2ccc(F)cc2)CC1)c1ccc(F)cc1	none (no result: HCV inhibitor, Pf growth 48h, Pf growth 96h, Shiga toxin inh, CHX counter)
O=C(NS(=O)(=O)c1ccc(NC(=O)C2CCCO2)cc1)c1ccccc1 (stereo not drawn)	Pf growth 96h inconclusive
Cc1cc(C)n2nc(C(=O)Nc3cccc(S(=O)(=O)N(C)c4ccccc4)c3)nc2n1	HCV inhibitor inconclusive, Pf growth 48h inconclusive, Pf growth 96h inconclusive
Cc1ccccc1NC(=O)CN1C(=O)NC(C)(CCc2ccccc2)C1=O (stereo not drawn)	Pf growth 48h 13µM
O=C(c1cnc(N2CCN(c3ncccn3)CC2)c2ccccc12)N1CCN(c2ccccn2)CC1	HCV inhibitor inconclusive, Pf growth 48h inconclusive, Pf growth 96h inconclusive
COc1ccc(OC)c(-c2cc(C(=O)Nc3c(C)nn(Cc4ccccc4Cl)c3C)no2)c1	HCV inhibitor 16µM, Pf growth 48h 13µM
CC1CCN(CC(=O)N2CCN(c3ccccc3)CC2)CC1	none
O=C1/C(=C/c2ccc3c(c2)OCO3)Oc2cc(OCC(=O)N3CCC[C@H]3C(=O)O)ccc21	CHX counter 8.2
COC(=O)C1=C[C@@H](C(=O)OC)C2C3=C(C(=O)[C@]2(C)NC(=O)c2ccccc2)[C@H](C)[C@@H]2C(=O)N(C)C(=O)[C@@H]2[C@@H]3C1 (stereo partly drawn)	none (no result: HCV inhibitor, Pf growth 48h, Pf growth 96h, AMA1-RON2 inh)
[Cl][In]([Cl])[Cl]	Pf growth 48h 7.6µM, Pf growth 96h 6.7µM (no result: HCV inhibitor, Shiga toxin inh, AMA1-RON2 inh, CHX counter)
c1ccc(CNc2ccc(CNc3ncn[nH]3)cc2)cc1	CHX counter 18
COC(=O)CSc1nc(-c2ccccc2)nc2ccccc12	none
Cc1ccc(C(NC(=O)NC(C)c2ccccc2)C(Cl)(Cl)Cl)cc1F (stereo not drawn)	HCV inhibitor 10µM, Pf growth 48h 4.15µM, Pf growth 96h inconclusive
CC(=O)Nc1nc2ccc(-c3nc4ccccc4o3)cc2s1	Shiga toxin inh 54, CHX counter 61
Nc1ccc(C(=O)CC(=O)Nc2ccc(Cl)cc2)cc1	CHX counter 18.3
O=C1CCCN1CC(=O)N1CCCC(N2CCN(c3cccc(Cl)c3)CC2)C1 (stereo not drawn)	Pf growth 96h inconclusive, Shiga toxin inh 43.7, CHX counter 29.9 (no result: HCV inhibitor)
Cc1cc(-c2ccccc2)nc(Nc2nc3c(C)cccc3c(=O)[nH]2)n1	HCV inhibitor inconclusive (no result: Pf growth 48h, Pf growth 96h, Shiga toxin inh, CHX counter)
CCN(CC)S(=O)(=O)c1ccc(C(O)=C(C#N)c2nc3ccccc3n2C)cc1	none (no result: Pf growth 48h, Pf growth 96h, Shiga toxin inh, CHX counter)
C=CCN(c1ccccc1)S(=O)(=O)c1cccc(C(=O)Nc2ccncc2)c1	HCV inhibitor inconclusive, Pf growth 48h inconclusive, Pf growth 96h inconclusive (no result: Shiga toxin inh, CHX counter)
Cc1cc(C(=O)NC2CCC(C)CC2)c(C)o1 (stereo not drawn)	Shiga toxin inh 79.9, CHX counter 51.7
O=C(CSc1ccccc1)NC1CCCCCCC1	Shiga toxin inh 61.7, CHX counter 40.2
CC(C)(C)[C@@H]1C=C(C(=O)NCc2ccccc2)O[C@H](OCc2ccc(CO)cc2)C1	none
O=C(c1ccc(Cl)c(S(=O)(=O)N2CCCCCC2)c1)N1CCOCC1	Pf growth 96h inconclusive
Cc1cc(C(=O)COC(=O)c2ccc(Cl)c(S(N)(=O)=O)c2)c(C)n1CC1CCCO1 (stereo not drawn)	none (no result: Shiga toxin inh, CHX counter)
CN(C)NC(=O)c1ccc([N+](=O)[O-])s1	Pf growth 48h 10µM, Pf growth 96h 12µM
CN(Cc1ccccc1)C(=O)Nc1ccc(Cl)cc1	HCV inhibitor inconclusive (no result: Pf growth 48h, Pf growth 96h, Shiga toxin inh, CHX counter)
Cc1ccc(Nc2nc(N/N=C/c3c[nH]c4ccccc34)nc(N3CCOCC3)n2)cc1	HCV inhibitor inconclusive, Pf growth 48h inconclusive, Pf growth 96h inconclusive, CHX counter 15
CCOc1ccccc1NC(=O)Nc1cccc(S(N)(=O)=O)c1	HCV inhibitor 32µM
O=C(NCc1ccc2c3c(cccc13)C(=O)N2)c1cccs1	none
O=C(/C(=C/O)N=Nc1cccc(C(F)(F)F)c1)c1ccccc1	HCV inhibitor inconclusive, Pf growth 48h inconclusive, Pf growth 96h inconclusive
S=C1SCN(Cc2ccccc2)CN1Cc1ccccc1	Pf growth 48h inconclusive
C/C(CC(=O)Nc1cc(C)ccn1)=N\NC(=O)c1cccc(C)c1	Pf growth 96h inconclusive
Cc1cc(Nc2nc3ccccc3nc2Cl)n(-c2ccccc2C)n1	Pf growth 48h 1.5µM, Pf growth 96h 1.5µM
CN(C)/C=C/C(=O)c1ccc(Cl)s1	Pf growth 96h inconclusive, CHX counter 16
CN(CC(=O)N1CCc2ccccc21)S(=O)(=O)c1ccc(Cl)cc1	none
CC(=O)NC(=S)Nc1ccc(NC(=O)c2cccs2)cc1	HCV inhibitor inconclusive, Pf growth 48h inconclusive, Shiga toxin inh 32, CHX counter 28
C=CCn1c(SCCN)nnc1-c1cccc(S(=O)(=O)N2CCOCC2)c1	none (no result: Pf growth 48h, Pf growth 96h, Shiga toxin inh, CHX counter)
O=C(c1ccc(F)cc1)c1cnc(Nc2ccccc2)s1	Shiga toxin inh 75, CHX counter 23
O=C1CC[C@H](C(=O)N[C@@H]2C[C@H]2c2ccccc2)N1	none (no result: HCV inhibitor, Shiga toxin inh, AMA1-RON2 inh, CHX counter)
O=C(CSc1nc(=O)n2ccccc2n1)OCc1ccccc1	Pf growth 48h inconclusive (no result: Shiga toxin inh, CHX counter)
Cc1ccc(-c2csc3ncnc(SCC(=O)c4ccc5c(c4)OCCO5)c23)cc1	HCV inhibitor inconclusive
CCCCOc1ccccc1NC(=O)c1ccc(=O)[nH]c1	none
O=C(CSc1nnc(-c2ccncc2)o1)c1ccc2c(c1)OCCO2	none
Cc1nc(-c2cccc(NC(=O)c3ccc(-n4cccn4)cc3)c2)cs1	HCV inhibitor 11.2µM (no result: Shiga toxin inh, CHX counter)
Cc1sc2nc(-c3ccccn3)[nH]c(=O)c2c1-c1ccccc1	HCV inhibitor 10µM, Pf growth 48h 1.5µM, Pf growth 96h inconclusive, Shiga toxin inh 114, CHX counter 71
CC(NC(=O)c1ccc2nc(Cc3cccc(Cl)c3)oc2c1)c1ccncn1 (stereo not drawn)	none (no result: HCV inhibitor, Pf growth 48h, Pf growth 96h, Shiga toxin inh, CHX counter)
COC(=O)c1c(-c2ccc(C)cc2)csc1NC(=S)NC(=O)c1cc(OC)cc(OC)c1	Pf growth 48h inconclusive, Pf growth 96h 8.3µM
O=C(Nc1ccc(Cl)c(Cl)c1)c1ccc(Cl)c(Cl)c1	Shiga toxin inh 89, CHX counter 50
Cc1ccc(COc2ccc(-c3nnco3)cc2)cc1	Shiga toxin inh 67, CHX counter 40 (no result: Pf growth 48h)
C#Cc1ccc([C@@H]2C=C(C(=O)N3CCN(Cc4ccc5c(c4)OCO5)CC3)O[C@H](OCCCCO)C2)cc1	Pf growth 48h inconclusive, Pf growth 96h 12µM
COc1ccc(NC(=S)NC(=O)C2CCCCC2)cc1	none
C=CCN1C(=O)/C(=C2/Sc3ccccc3N2CC)SC1=S	Pf growth 48h inconclusive
Cc1ccc(N2NC(C)(c3cccs3)NC2=S)cc1 (stereo not drawn)	Pf growth 96h inconclusive, Shiga toxin inh 74, CHX counter 31
COc1ccc2nc(SCC(=O)Nc3ccc4[nH]c(=O)[nH]c4c3)[nH]c2c1	none (no result: Shiga toxin inh, CHX counter)
COc1ccc2nc(NC(=O)CS(=O)(=O)c3ccc(C)cc3)sc2c1	Pf growth 48h inconclusive
C/C(=N\Nc1nc(N2CCCCCC2)nc(N2CCCCCC2)n1)c1ccccc1	HCV inhibitor inconclusive, Pf growth 48h inconclusive
CCC(=O)N(C)C[C@H]1Oc2cc(-c3ccccc3F)ccc2S(=O)(=O)N([C@H](C)CO)C[C@H]1C	none (no result: HCV inhibitor, Pf growth 48h, Pf growth 96h, Shiga toxin inh, CHX counter)

Bioassay records as filed in PubChem.
